Laboratory results reported in PubChem BioAssay (NCATS).
Values joined by “and” are separate entries in the source; they are usually repeats but may differ in a detail not shown here. Identical values can stand only once. Inconclusive results are not listed. A call without a number means that no potency is given here. Some compounds were tested as several samples or in several runs, with calls that do not always agree. Active and inactive are the calls of the source. Unless noted, calls come from the whole dose curve; as a rule, active = well fitted curve in the direction sought with a large enough effect; inconclusive = small, poorly fitted or top-dose-only effect, or another doubt; inactive = no such curve, though single readings can be large; an effect the other way counts as inactive or inconclusive.

Assays:
[1] = molecular target: Beta-2 adrenergic receptor (Homo sapiens) (UniProt P07550); assay: qHTS validation assay of beta-arrestin-biased ligands of beta2-adrenergic receptor (AID 485366)
Sequence of Beta-2 adrenergic receptor (Homo sapiens) (P07550 whole entry, looked up): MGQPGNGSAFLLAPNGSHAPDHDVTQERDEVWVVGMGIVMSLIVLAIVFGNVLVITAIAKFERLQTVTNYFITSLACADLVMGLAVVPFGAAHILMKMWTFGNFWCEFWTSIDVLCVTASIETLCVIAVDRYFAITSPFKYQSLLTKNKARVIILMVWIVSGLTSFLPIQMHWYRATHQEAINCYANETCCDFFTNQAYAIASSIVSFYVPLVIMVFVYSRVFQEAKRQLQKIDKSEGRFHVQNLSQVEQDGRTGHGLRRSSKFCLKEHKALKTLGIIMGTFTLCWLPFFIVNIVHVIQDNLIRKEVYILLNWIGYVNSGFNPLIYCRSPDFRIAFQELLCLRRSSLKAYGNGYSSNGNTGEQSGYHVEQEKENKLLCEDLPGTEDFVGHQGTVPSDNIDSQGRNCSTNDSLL
Outline: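 qHTS, Tango cells, 1500 cells/well, DMEM + 1% FBS. Cpd 18 hr at 37 degrees C. Luciferin/ATP/CoA detection mix, 15 min RT, luminescence read. %Activity from corrected signal; CRC fit, curve class.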

[2] = Quantitative high throughput screen for delayed death inhibitors of the malarial parasite plastid, 96 hour incubation (AID 488745); note: nearly all actives have a fitted effect of over 70% in size; note: potency is the fitted concentration of half-maximal effect
Outline: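 Decreased firefly luciferase luminescence indicates inhibited growth of reporter-integrated P. falciparum after two generations (96 h, 37 C, 5% CO2). Infected erythrocytes at 0.1% parasitemia, 2% hematocrit, in Albumax-supplemented RPMI 1640.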

[3] = molecular target: Thioredoxin reductase 1, cytoplasmic (Rattus norvegicus) (UniProt O89049); assay: qHTS Assay for Substrates of Mammalian Selenoprotein Thioredoxin Reductase 1 (TrxR1) (AID 488772);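 note: series mostly up to about 57 µM; a drop in NADPH fluorescence below the no-compound background marks a TrxR1 substrate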
Sequence of Thioredoxin reductase 1, cytoplasmic (Rattus norvegicus) (O89049 whole entry, looked up): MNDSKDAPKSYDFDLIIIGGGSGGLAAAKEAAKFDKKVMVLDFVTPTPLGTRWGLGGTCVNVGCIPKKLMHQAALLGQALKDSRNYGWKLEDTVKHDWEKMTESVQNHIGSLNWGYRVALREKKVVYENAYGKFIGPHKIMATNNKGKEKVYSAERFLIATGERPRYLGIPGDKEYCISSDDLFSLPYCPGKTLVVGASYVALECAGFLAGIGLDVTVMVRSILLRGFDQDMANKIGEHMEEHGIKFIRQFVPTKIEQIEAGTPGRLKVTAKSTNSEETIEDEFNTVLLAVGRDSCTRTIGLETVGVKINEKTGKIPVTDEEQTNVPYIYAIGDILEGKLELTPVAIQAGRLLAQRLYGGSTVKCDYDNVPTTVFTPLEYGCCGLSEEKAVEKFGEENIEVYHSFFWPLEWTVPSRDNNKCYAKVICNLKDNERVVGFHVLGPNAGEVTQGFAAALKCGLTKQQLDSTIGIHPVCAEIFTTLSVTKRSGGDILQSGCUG
Outline: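 In this dual-purpose format, potential substrates are identified from the first fluorescence read after selenite addition, not from the 8-minute delta. Rat enzyme is preincubated with NADPH and then with compound at ~22 deg C.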

[4] = molecular target: Thioredoxin reductase 1, cytoplasmic (Rattus norvegicus) (UniProt O89049); assay: qHTS Assay for Inhibitors of Mammalian Selenoprotein Thioredoxin Reductase 1 (TrxR1) (AID 488773); conditions: Potency: inhibition; note: nearly all actives have a fitted effect of over 40% in size; note: potency is the fitted concentration of half-maximal effect
Outline: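 Inhibition is scored from the loss of NADPH fluorescence between first and last reads of an 8-min kinetic run. Selenite (400 uM) was the substrate, added after 15 min compound preincubation at room temperature.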

[5] = molecular target: Flap endonuclease 1 (Homo sapiens) (UniProt P39748); assay: qHTS Validation Assay for the Inhibitors of Human Flap endonuclease 1 (FEN1) (AID 488816); note: potency is the fitted concentration of half-maximal effect
Sequence of Flap endonuclease 1 (Homo sapiens) (P39748 whole entry, looked up): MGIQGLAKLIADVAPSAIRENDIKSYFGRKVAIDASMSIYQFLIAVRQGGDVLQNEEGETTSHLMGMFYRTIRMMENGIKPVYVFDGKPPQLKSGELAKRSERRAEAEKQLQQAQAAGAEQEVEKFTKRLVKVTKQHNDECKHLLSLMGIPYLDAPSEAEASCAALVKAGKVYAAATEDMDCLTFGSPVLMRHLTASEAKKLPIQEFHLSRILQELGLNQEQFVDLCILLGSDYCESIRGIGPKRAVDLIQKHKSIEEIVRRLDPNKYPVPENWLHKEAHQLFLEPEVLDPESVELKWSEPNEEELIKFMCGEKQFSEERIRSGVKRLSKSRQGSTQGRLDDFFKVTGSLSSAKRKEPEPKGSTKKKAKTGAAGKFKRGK
Outline: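 Steps: add FEN1 (10 nM reagent) or buffer only; pin compounds; hold 15 min at room temperature; start with substrate, 50 nM final; read at 0 and 15 min; correct, normalize and fit a four-parameter Hill curve.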

[6] = molecular target: M-phase phosphoprotein 8 (Homo sapiens) (UniProt Q99549); assay: qHTS Validation Assay for Inhibitors for MPP8 Chromodomain Interactions with Methylated Histone Tails (AID 488949); note: nearly all actives have a fitted effect of over 55% in size; note: potency is the fitted concentration of half-maximal effect
Sequence of M-phase phosphoprotein 8 (Homo sapiens) (Q99549 whole entry, looked up): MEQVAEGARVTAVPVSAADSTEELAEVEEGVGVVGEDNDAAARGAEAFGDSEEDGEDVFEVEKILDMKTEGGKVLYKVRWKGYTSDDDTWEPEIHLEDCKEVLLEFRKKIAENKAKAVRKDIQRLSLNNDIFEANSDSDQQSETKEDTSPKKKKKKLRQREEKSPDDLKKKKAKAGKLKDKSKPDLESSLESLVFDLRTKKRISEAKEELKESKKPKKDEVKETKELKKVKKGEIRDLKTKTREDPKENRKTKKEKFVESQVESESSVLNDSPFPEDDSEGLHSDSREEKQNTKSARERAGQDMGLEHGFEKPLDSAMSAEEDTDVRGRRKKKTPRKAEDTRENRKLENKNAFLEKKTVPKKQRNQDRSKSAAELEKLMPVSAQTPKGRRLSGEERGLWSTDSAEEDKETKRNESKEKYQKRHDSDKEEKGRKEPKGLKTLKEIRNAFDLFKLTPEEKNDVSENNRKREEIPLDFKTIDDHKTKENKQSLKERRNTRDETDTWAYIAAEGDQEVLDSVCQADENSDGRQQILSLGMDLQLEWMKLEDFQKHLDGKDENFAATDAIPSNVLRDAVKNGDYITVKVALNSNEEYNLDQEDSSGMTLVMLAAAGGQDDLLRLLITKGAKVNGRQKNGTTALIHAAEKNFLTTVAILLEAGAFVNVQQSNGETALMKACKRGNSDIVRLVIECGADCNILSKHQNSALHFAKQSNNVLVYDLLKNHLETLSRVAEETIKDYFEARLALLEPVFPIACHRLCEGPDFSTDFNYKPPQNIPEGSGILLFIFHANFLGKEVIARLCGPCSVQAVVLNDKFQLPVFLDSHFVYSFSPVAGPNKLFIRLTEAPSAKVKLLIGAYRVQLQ
Outline: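 Disruption of the preformed MPP8–trimethyl-H3K9 peptide complex (both 50 nM, 30 min, RT) is measured after 30 min compound exposure, using AlphaScreen proximity beads; aurintricarboxylic acid titration serves as plate control.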

[7] = molecular target: Chromobox protein homolog 1 (Homo sapiens) (UniProt P83916); assay: qHTS Validation Assay for Inhibitors of HP1-beta Chromodomain Interactions with Methylated Histone Tails (AID 488953); note: nearly all actives have a fitted effect of over 50% in size; note: potency is the fitted concentration of half-maximal effect
Sequence of Chromobox protein homolog 1 (Homo sapiens) (P83916 whole entry, looked up): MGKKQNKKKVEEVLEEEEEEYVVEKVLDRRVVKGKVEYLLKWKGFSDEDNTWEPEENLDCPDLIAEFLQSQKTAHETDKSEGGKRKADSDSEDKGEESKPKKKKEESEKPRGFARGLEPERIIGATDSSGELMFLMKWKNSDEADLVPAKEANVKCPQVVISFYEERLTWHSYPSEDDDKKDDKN
Outline: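 AlphaScreen proximity signal from streptavidin donor and nickel chelate acceptor beads (final 10 ug/mL) after 30 min dark incubation. Compounds had 30 min at room temperature with preformed complex of 50 nM HP1-beta and 50 nM b-H3(1-18)K9me3 in PBS pH 7.4 with 0.01% Tween-20.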

[8] = molecular target: Methanococcus maripaludis chaperonin (MmCpn) (UniProt Q6LX38); assay: High-Throughput Screening for Modulators of Cytosolic Chaperonin Activity: MmCpn Primary Screen (AID 488978);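 note: 50 nM MmCpn enzyme hydrolysing 30 µM ATP at 37 °C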
Outline: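 Measures ATPase turnover of the M. maripaludis chaperonin (50 nM final) against 30 uM ATP over 10 min at 37C, with compound added 5 min beforehand at room temperature. ADP is quantified by HTRF immunodetection.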

[9] = molecular target: Transient receptor potential cation channel subfamily V member 1 (Homo sapiens) (UniProt Q8NER1); assay: HTS Assay for Compounds that Act as Enhancers of the Vanilloid Receptor 1 (AID 488979)
Sequence of Transient receptor potential cation channel subfamily V member 1 (Homo sapiens) (Q8NER1 whole entry, looked up): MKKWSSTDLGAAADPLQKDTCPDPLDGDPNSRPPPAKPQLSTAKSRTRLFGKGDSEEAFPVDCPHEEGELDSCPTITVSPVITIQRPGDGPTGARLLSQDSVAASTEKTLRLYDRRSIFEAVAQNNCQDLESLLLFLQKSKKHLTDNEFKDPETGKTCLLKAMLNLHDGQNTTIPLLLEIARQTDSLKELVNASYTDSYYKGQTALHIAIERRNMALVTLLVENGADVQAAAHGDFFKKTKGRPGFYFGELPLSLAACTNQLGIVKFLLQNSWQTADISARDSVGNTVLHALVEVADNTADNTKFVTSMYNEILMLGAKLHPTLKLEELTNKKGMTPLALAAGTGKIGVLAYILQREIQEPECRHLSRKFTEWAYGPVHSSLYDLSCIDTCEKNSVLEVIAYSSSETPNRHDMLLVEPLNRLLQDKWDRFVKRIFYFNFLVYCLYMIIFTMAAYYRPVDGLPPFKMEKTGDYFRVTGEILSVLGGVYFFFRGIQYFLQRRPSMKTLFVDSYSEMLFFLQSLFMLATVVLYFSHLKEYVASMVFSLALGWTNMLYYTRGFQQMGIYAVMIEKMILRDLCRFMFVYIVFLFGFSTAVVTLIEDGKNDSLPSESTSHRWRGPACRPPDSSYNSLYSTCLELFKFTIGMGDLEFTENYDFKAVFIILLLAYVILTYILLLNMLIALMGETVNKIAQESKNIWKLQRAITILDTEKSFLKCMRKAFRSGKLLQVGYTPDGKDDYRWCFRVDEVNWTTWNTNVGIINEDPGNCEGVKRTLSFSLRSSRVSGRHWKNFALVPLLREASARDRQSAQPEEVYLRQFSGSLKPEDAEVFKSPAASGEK
Outline: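 TRPV1-expressing cells loaded with Fluo-8 calcium dye; compounds added and calcium influx read kinetically for 3 min (agonist phase), then capsaicin at EC20 added and read 2 min more for enhancement. Fluorescence ex 480/em 520 nm.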

[10] = molecular target: Thyrotropin receptor (Homo sapiens) (UniProt P16473); assay: qHTS Assay for Antagonists of the Thyroid Stimulating Hormone Receptor (AID 488980); note: series mostly up to about 58 µM
Sequence of Thyrotropin receptor (Homo sapiens) (P16473 whole entry, looked up): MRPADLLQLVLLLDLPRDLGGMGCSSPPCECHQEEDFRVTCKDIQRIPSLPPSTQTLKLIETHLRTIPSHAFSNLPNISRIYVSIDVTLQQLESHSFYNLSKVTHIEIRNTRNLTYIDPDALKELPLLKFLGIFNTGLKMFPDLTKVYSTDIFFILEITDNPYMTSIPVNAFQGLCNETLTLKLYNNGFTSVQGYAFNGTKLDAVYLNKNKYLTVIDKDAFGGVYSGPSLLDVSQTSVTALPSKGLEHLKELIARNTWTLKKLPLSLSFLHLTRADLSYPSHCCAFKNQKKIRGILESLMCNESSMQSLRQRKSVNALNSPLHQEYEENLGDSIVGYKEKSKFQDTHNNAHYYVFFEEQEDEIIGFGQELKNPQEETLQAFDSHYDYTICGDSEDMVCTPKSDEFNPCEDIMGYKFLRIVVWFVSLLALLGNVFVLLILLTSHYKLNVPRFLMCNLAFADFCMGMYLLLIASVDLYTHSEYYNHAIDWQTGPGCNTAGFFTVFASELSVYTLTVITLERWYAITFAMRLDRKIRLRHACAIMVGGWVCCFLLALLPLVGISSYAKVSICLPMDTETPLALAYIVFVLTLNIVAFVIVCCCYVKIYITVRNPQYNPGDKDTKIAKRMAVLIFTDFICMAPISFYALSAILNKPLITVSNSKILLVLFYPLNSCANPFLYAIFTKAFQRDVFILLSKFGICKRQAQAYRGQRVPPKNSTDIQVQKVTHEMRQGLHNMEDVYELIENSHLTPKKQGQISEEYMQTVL
Outline: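 Cells expressing human TSHR (HEK293) are dispensed in HBSS/HEPES containing 70 uM RO 20-1724, compound is added, then TSH at EC80 (4 nM final). Antibody in lysis buffer follows, 30 minutes at room temperature before HTRF detection.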

[11] = molecular target: D(1A) dopamine receptor (Homo sapiens) (UniProt P21728); assay: HTS Assay for Allosteric Agonists of the Human D1 Dopamine Receptor: Primary Screen for Antagonists (AID 488983);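 note: calcium flux response to an EC80 dopamine challenge measured with no-wash dye; nearly all actives have a fitted effect of over 65% in size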
Outline: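 Calcium-flux read-out in inducible HEK293 T-REx cells expressing D1, dye-loaded 30–90 min at room temperature. Kinetic reads: 180 s after compound (agonist phase), then 180 s after an EC80 dopamine challenge.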

[12] = Validation screen for small molecules that induce genotoxicity in human embryonic kidney (HEK293T) cells expressing luciferase-tagged ELG1 (AID 493106)
Outline: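 ELG1-luciferase reporter readout (ONE-Glo, 30 min, room temperature) after 16 hr compound treatment at 37 °C of HEK293T cells at 2,000 per well. Rising luminescence flags genotoxic stress.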

[13] = Quantitative high throughput screen for delayed death inhibitors of the malarial parasite plastid, 48 hour incubation (AID 488752); note: nearly all actives have a fitted effect of over 65% in size; note: potency is the fitted concentration of half-maximal effect
Outline: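 One-generation (48 h) growth assay: a decrease in luciferase signal from an integrated reporter in P. falciparum-infected red cells (0.1% parasitemia, 2% hematocrit) after compound exposure at 37 C indicates parasite inhibition.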

[14] = molecular target: D(1A) dopamine receptor (Homo sapiens) (UniProt P21728); assay: HTS Assay for Allosteric Agonists of the Human D1 Dopamine Receptor: Primary Screen for Agonists (AID 488981)
Outline: (§1)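 Tetracycline-induced HEK293 T-REx cells force-coupled to calcium signalling were incubated overnight at 30 C and dye-loaded at room temperature. Calcium flux over 180 s after compound addition flagged agonists; a further 180 s read after EC20 dopamine flagged potentiators.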

[15] = molecular target: D(1A) dopamine receptor (Homo sapiens) (UniProt P21728); assay: HTS Assay for Allosteric Agonists of the Human D1 Dopamine Receptor: Primary Screen for Potentiators (AID 488982)
Outline: as §1

[16] = molecular target: Thyrotropin-releasing hormone receptor (Homo sapiens) (UniProt P34981); assay: qHTS for Small Molecule Agonists and Allosteric Enhancers of Human TRH Receptor: Validation Screen for Agonists (AID 493127;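 active = calcium activation more than 3 SD above the typical response in the agonist read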;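 note: intracellular calcium rise by fluo-8 fluorescence before TRH EC20 addition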); conditions: TRH receptor agonist cell assay; at 2 µM; stronger effect = higher value
Sequence of Thyrotropin-releasing hormone receptor (Homo sapiens) (P34981 whole entry, looked up): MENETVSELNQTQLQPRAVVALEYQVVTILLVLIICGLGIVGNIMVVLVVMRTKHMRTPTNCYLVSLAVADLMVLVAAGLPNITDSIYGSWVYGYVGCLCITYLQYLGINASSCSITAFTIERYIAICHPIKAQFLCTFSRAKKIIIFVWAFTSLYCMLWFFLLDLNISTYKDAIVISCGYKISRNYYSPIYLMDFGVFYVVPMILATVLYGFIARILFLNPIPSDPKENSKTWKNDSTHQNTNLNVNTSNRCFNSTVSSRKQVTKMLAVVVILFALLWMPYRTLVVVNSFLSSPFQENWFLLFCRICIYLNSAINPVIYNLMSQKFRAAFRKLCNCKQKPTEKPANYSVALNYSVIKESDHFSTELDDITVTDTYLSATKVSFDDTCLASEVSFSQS
Outline: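 Compound-evoked intracellular calcium release in fluo-8-loaded TRHR cells, read kinetically on FDSS (Ex 480/Em 530, 1 s/cycle) after 23 nL pintool transfer. Agonist phase preceded 10 nM TRH EC20 addition.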

[17] = molecular target: ATP-dependent 6-phosphofructokinase (Trypanosoma brucei brucei) (UniProt O15648); assay: qHTS Validation Assay to Find Inhibitors of T. brucei phosphofructokinase (AID 485368)
Sequence of ATP-dependent 6-phosphofructokinase (Trypanosoma brucei brucei) (O15648 whole entry, looked up): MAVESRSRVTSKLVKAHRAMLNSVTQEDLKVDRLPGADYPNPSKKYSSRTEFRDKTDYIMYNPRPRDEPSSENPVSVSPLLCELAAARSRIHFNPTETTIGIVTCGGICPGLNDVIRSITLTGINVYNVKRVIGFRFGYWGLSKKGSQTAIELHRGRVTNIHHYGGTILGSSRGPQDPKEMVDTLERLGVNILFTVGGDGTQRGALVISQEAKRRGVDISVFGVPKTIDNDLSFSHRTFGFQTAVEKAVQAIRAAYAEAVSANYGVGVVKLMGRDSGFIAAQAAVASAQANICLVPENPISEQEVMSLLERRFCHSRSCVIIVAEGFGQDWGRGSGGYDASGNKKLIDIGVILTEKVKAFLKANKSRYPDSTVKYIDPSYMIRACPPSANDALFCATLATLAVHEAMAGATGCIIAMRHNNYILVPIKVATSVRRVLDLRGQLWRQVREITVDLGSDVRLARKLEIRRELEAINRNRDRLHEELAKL
Outline: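 Luminescent ADP detection measures PFK turnover of fructose-6-phosphate (0.5 mM) with ATP (0.1 mM) at pH 8.0. Reaction runs 45 min at room temperature with 1.25 nM enzyme; inhibitors tested as titrations up to 57 uM.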

[18] = molecular target: ATP-dependent 6-phosphofructokinase (Trypanosoma brucei brucei) (UniProt O15648); assay: qHTS Assay to Find Inhibitors of T. brucei phosphofructokinase: hit validation (AID 492961);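 note: luminescence reports ADP formed as PFK phosphorylates fructose-6-phosphate with ATP; series mostly up to about 51 µM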
Outline: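 Reaction: 0.1 M triethanolamine pH 8.0, 5 mM MgCl2, F6P 0.5 mM, ATP 0.1 mM, PFK 1.25 nM, 45 min RT. Read-out: ADP-Glo luminescence. Analysis: concentration-response fits, classed by r2 and efficacy.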

[19] = molecular target: ATPase family AAA domain-containing protein 5 (Homo sapiens) (UniProt Q96QE3); assay: Validation screen for small molecules that inhibit ELG1-dependent DNA repair in human embryonic kidney (HEK293T) cells expressing luciferase-tagged ELG1 (AID 493107);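 note: series mostly up to about 46 µM; inhibitors lower the ELG1-luciferase luminescence signal; nearly all actives have a fitted effect of over 70% in size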
Outline: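 Luciferase read-out, ONE-Glo, 30 min at room temperature, follows 16 h co-exposure at 37 C of compound and the DNA-damaging agent 5-fluorouridine. Cells: HEK293T with ELG1-luciferase fusion, 2,000 per well, DMSO as vehicle.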

SMILES	outcome [1]	Potency [2]	outcome [3]	Potency [4]	Potency [5]	Potency [6]	Potency [7]	outcome [8]	outcome [9]	outcome [10]	Potency [11]	Potency [12]	Potency [13]	outcome [14]	Potency [15]	activation [16]	Potency [17]	outcome [18]	outcome [19]
C[C@H](Cc1ccc(O)c(O)c1)[C@@H](C)Cc1ccc(O)c(O)c1	inactive	13.1 µM (active)	inactive	9.47 µM (active)	0.752 µM (active)	25.1 µM (active) and 23.8 µM (active)	31.6 µM (active)	inactive	inactive	inactive	inactive	inactive							
C[C@@H](N)C1CCC(C(=O)Nc2ccncc2)CC1 (some centres undefined)	inactive	inactive	inactive	inactive	inactive	inactive	inactive	inactive	inactive	inactive	inactive	inactive	inactive	inactive	inactive	1.06% (inactive)			
NNc1nncc2ccccc12	inactive			inactive	inactive	inactive	inactive	inactive	inactive	inactive	inactive			inactive	inactive		inactive	inactive	
COc1cc2nc(N3CCN(C(=O)C4CCCO4)CC3)nc(N)c2cc1OC (centres undefined)	inactive		inactive	inactive	inactive	inactive	inactive	inactive	inactive			inactive	inactive	inactive	inactive	0.562% (inactive)	inactive		inactive
O=c1ccc2ccc(O)c(O)c2o1	inactive	14.7 µM (active)	inactive	inactive	9.47 µM (active)			inactive	inactive	inactive	inactive	inactive		inactive		-0.188% (inactive)			
NCCCCNCCCN	inactive	inactive	inactive	inactive	inactive	inactive	inactive	inactive	inactive	inactive	inactive	inactive	inactive	inactive	inactive	-0.0625% (inactive)	inactive		
Oc1ccc(-c2nc(-c3ccc(F)cc3)c(-c3ccncc3)[nH]2)cc1	inactive	inactive	inactive	inactive	inactive	31.6 µM (active) and inactive	56.2 µM (active)	inactive	inactive	inactive	inactive	inactive	inactive	inactive	inactive	-3.81% (inactive)	inactive		
CC(=O)O[C@H]1C(=O)[C@@]2(C)C([C@H](OC(=O)c3ccccc3)[C@]3(O)C[C@H](OC(=O)[C@H](O)[C@@H](NC(=O)c4ccccc4)c4ccccc4)C(C)=C1C3(C)C)[C@]1(OC(C)=O)CO[C@@H]1C[C@@H]2O (some centres undefined)	inactive	0.117 µM (active)	inactive	inactive	inactive	inactive	inactive	inactive	inactive	inactive	inactive	inactive	0.117 µM (active)	inactive	inactive	0.562% (inactive)	inactive		
COc1cc2c(cc1OC)C1CC(=O)C(CC(C)C)CN1CC2 (centres undefined)	inactive		inactive	inactive	inactive	inactive	inactive	inactive			inactive			inactive	inactive			inactive	
O=C(c1ccccc1)c1ccc2n1CCC2C(=O)O (centres undefined)	inactive	inactive		inactive	inactive	inactive		inactive	inactive		inactive	inactive	inactive	inactive	inactive		inactive		inactive
